Measured values as given in PubChem BioAssay (NCI).
Compounds without any hit were thinned out: in the full panel of roughly 83,000, 20% have a hit.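 Percent growth is the endpoint: 0 to 100 indicates growth inhibition (40 means 60% inhibition), 0 means no net growth, and negative values indicate cell death.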 A number with no mark means an inactive call. Activity calls are given as the source filed them. Rule for the calls: active = growth percent below 10; inactive = the rest.

Assays:
Experiment in all cases: NCI-60 one-dose screen, 48 h (100 = growth as untreated, 0 = no growth, -100 = all killed)
Conditions in all cases: 10 µM
K-562 leukemia = system: K-562 leukemia
MALME-3M melanoma = system: MALME-3M melanoma
MDA-MB-231 breast = system: MDA-MB-231 breast
RXF 393 renal = system: RXF 393 renal
SF-268 CNS = system: SF-268 CNS
SF-295 CNS = system: SF-295 CNS
SF-539 CNS = system: SF-539 CNS
UACC-257 melanoma = system: UACC-257 melanoma
M14 melanoma = system: M14 melanoma
HCT-15 colon = system: HCT-15 colon

`CCN(CC)Cc1cc(Nc2ccnc3cc(Cl)ccc23)ccc1OC` gave a growth (K-562 leukemia) of 45.1%, a growth (MALME-3M melanoma) of 110% and a growth (MDA-MB-231 breast) of 55.7%. For the same compound, the growth (RXF 393 renal) was 64.2%, the growth (SF-268 CNS) was 96.6% and the growth (SF-295 CNS) was 91%. For the same compound, the growth (SF-539 CNS) was 62.7%, the growth (UACC-257 melanoma) was 94.4% and the growth (M14 melanoma) was 7.19% (active). It also gave a growth (HCT-15 colon) of 56.4%.
In the case of `CC(=O)N1N=C(c2ccc(Cl)cc2)CC1c1sc(Cl)nc1Cl` (stereo not given), the growth (K-562 leukemia) is reported as 66.1%, the growth (MALME-3M melanoma) is reported as 94.8% and the growth (MDA-MB-231 breast) is reported as 82.1%. It also gave a growth (RXF 393 renal) of 80.5%, a growth (SF-268 CNS) of 80.1% and a growth (SF-295 CNS) of 80.3%. The growth (SF-539 CNS) was 104%, the growth (UACC-257 melanoma) was 91.9% and the growth (M14 melanoma) was 94.6%. The growth (HCT-15 colon) was 96.3%.
With `O=C(Nc1cccc(-n2cc(-c3ccncc3)c(-c3cc(O)cc(Cl)c3)n2)c1)c1cc(C(F)(F)F)cc(C(F)(F)F)c1` the growth (K-562 leukemia) was 20.4%, the growth (MALME-3M melanoma) was 61.7% and the growth (MDA-MB-231 breast) was -34.6% (active). The growth (RXF 393 renal) was -10.3% (active), the growth (SF-268 CNS) was 69.4% and the growth (SF-295 CNS) was 15%. The growth (SF-539 CNS) was 75.5%, the growth (UACC-257 melanoma) was 71% and the growth (M14 melanoma) was 24.5%. The growth (HCT-15 colon) was 30.1%.
`O=c1[nH]c2ccc(Cl)cc2c2ccccc12` gave a growth (K-562 leukemia) of 110%, a growth (MALME-3M melanoma) of 60.7% and a growth (MDA-MB-231 breast) of 78.2%. For the same compound, the growth (RXF 393 renal) was 61.1%, the growth (SF-268 CNS) was 79.4% and the growth (SF-295 CNS) was 97.9%. It also gave a growth (SF-539 CNS) of 80.1%, a growth (UACC-257 melanoma) of 105% and a growth (M14 melanoma) of 94.7%. The growth (HCT-15 colon) was 93.3%.
Compound `Cc1ccc(Nc2nnc(-c3cc(-c4ccncc4)n(-c4ccccc4)n3)s2)cc1` has a growth (K-562 leukemia) of 27%, a growth (MALME-3M melanoma) of 74.8% and a growth (MDA-MB-231 breast) of 18.9%. For the same compound, the growth (RXF 393 renal) was 57.5%, the growth (SF-268 CNS) was 113% and the growth (SF-295 CNS) was 21.9%. It also gave a growth (SF-539 CNS) of 91.6%, a growth (UACC-257 melanoma) of 110% and a growth (M14 melanoma) of 61.9%. For the same compound, the growth (HCT-15 colon) was 9.74% (active).
For `CC(C)(C)c1cc(Br)cc(C(C)(C)C)c1O`, the growth (K-562 leukemia) was 101%, the growth (MALME-3M melanoma) was 103% and the growth (MDA-MB-231 breast) was 116%. The growth (RXF 393 renal) was 101%, the growth (SF-268 CNS) was 113% and the growth (SF-295 CNS) was 97.8%. It also gave a growth (SF-539 CNS) of 104%, a growth (UACC-257 melanoma) of 104% and a growth (M14 melanoma) of 115%. The growth (HCT-15 colon) was 105%.
In the case of `O=C1CC[C@@H]2CCCC[C@@H]2C1`, the growth (K-562 leukemia) is reported as 110%, the growth (MALME-3M melanoma) is reported as 98.8% and the growth (MDA-MB-231 breast) is reported as 96%. It also gave a growth (RXF 393 renal) of 130%, a growth (SF-268 CNS) of 113% and a growth (SF-295 CNS) of 110%. For the same compound, the growth (SF-539 CNS) was 102%, the growth (UACC-257 melanoma) was 116% and the growth (M14 melanoma) was 101%. The growth (HCT-15 colon) was 113%.
`COc1ccc2c(c1)nc(N)c1c3cccnc3cn21` was tested, and the growth (K-562 leukemia) was 18.4%, the growth (MALME-3M melanoma) was 66.3% and the growth (MDA-MB-231 breast) was 22.4%. The growth (RXF 393 renal) was 34.8%, the growth (SF-268 CNS) was 34.4% and the growth (SF-295 CNS) was -16.6% (active). For the same compound, the growth (SF-539 CNS) was 10.2%, the growth (UACC-257 melanoma) was 67.1% and the growth (M14 melanoma) was 9.28% (active). For the same compound, the growth (HCT-15 colon) was 19.5%.
`COc1ccc(Oc2nc(NC3CCCC3)nc(Sc3ccc(OC)cc3)n2)cc1` gave a growth (K-562 leukemia) of 53.3%, a growth (MALME-3M melanoma) of 69.6% and a growth (MDA-MB-231 breast) of 50.1%. It also gave a growth (RXF 393 renal) of 74.1%, a growth (SF-268 CNS) of 55.6% and a growth (SF-295 CNS) of 67.4%. For the same compound, the growth (SF-539 CNS) was 83.4%, the growth (UACC-257 melanoma) was 87.3% and the growth (M14 melanoma) was 87.6%. For the same compound, the growth (HCT-15 colon) was 43.9%.
Work on `COc1ccc(-c2cc(/C=C3\C(=O)Nc4ccc(Cl)cc43)[nH]n2)cc1OC` yielded a growth (K-562 leukemia) of 100%, a growth (MALME-3M melanoma) of 87.3% and a growth (MDA-MB-231 breast) of 79.6%. The growth (RXF 393 renal) was 88.5%, the growth (SF-268 CNS) was 85.8% and the growth (SF-295 CNS) was 99.6%. For the same compound, the growth (SF-539 CNS) was 82.2%, the growth (UACC-257 melanoma) was 132% and the growth (M14 melanoma) was 101%. For the same compound, the growth (HCT-15 colon) was 77.5%.
`O=c1oc2cc(OS(=O)(=O)c3ccccc3)ccc2c2c1CCCCC2` showed a growth (K-562 leukemia) of 37.4%, a growth (MALME-3M melanoma) of 66.7% and a growth (MDA-MB-231 breast) of 68.4%. For the same compound, the growth (RXF 393 renal) was 64%, the growth (SF-268 CNS) was 76.8% and the growth (SF-295 CNS) was 59.8%. The growth (SF-539 CNS) was 48.3%, the growth (UACC-257 melanoma) was 50.8% and the growth (M14 melanoma) was 70.2%. It also gave a growth (HCT-15 colon) of 42.2%.
`COc1cc(-c2cc(/C=C/C(=O)c3ccc(Cl)c(Cl)c3)[nH]n2)cc(OC)c1OC` showed a growth (K-562 leukemia) of 31.9%, a growth (MALME-3M melanoma) of 87% and a growth (MDA-MB-231 breast) of 62.3%. The growth (RXF 393 renal) was 67.3%, the growth (SF-268 CNS) was 104% and the growth (SF-295 CNS) was 141%. The growth (SF-539 CNS) was 35%, the growth (UACC-257 melanoma) was 89.7% and the growth (M14 melanoma) was 89.8%. For the same compound, the growth (HCT-15 colon) was 50.9%.
`CC(=O)O[C@]1(C)CC[C@H]2[C@H](CNCCc3ccc(Cl)cc3)C(=O)O[C@@H]2C2=C(C)C(=O)C[C@H]21` gave a growth (K-562 leukemia) of 79.4%, a growth (MALME-3M melanoma) of 84.2% and a growth (MDA-MB-231 breast) of 90.5%. It also gave a growth (RXF 393 renal) of 115%, a growth (SF-268 CNS) of 91% and a growth (SF-295 CNS) of 105%. For the same compound, the growth (SF-539 CNS) was 106%, the growth (UACC-257 melanoma) was 76.4% and the growth (M14 melanoma) was 88.4%. It also gave a growth (HCT-15 colon) of 88.4%.
For `N#CSCC1CC(O)(c2ccccc2)CC(c2ccc(Cl)cc2)O1` (stereo not given), the growth (K-562 leukemia) was 44.8%, the growth (MALME-3M melanoma) was 7.26% (active) and the growth (MDA-MB-231 breast) was 60.8%. For the same compound, the growth (RXF 393 renal) was 9.83% (active), the growth (SF-268 CNS) was 34.6% and the growth (SF-295 CNS) was 46.6%. For the same compound, the growth (SF-539 CNS) was 58.8%, the growth (UACC-257 melanoma) was 87.8% and the growth (M14 melanoma) was 9.35% (active). For the same compound, the growth (HCT-15 colon) was 58.8%.
For `CC(=O)OCc1cc(-c2nc3ccccc3[nH]c2=O)nn1-c1ccc(Cl)cc1`, the growth (K-562 leukemia) was 93.4%, the growth (MALME-3M melanoma) was 108% and the growth (MDA-MB-231 breast) was 98.1%. It also gave a growth (RXF 393 renal) of 102%, a growth (SF-268 CNS) of 109% and a growth (SF-295 CNS) of 96.5%. For the same compound, the growth (SF-539 CNS) was 90.2%, the growth (UACC-257 melanoma) was 14.8% and the growth (M14 melanoma) was 97.2%. The growth (HCT-15 colon) was 88%.
With `COc1ccc(-c2nc(-c3nc4ccc(OC)cc4[nH]3)cc3c2[nH]c2ccccc23)cc1` the growth (K-562 leukemia) was 16.2%, the growth (MALME-3M melanoma) was 58.6% and the growth (MDA-MB-231 breast) was 59.5%. The growth (RXF 393 renal) was 43%, the growth (SF-268 CNS) was 48.8% and the growth (SF-295 CNS) was -13.1% (active). For the same compound, the growth (SF-539 CNS) was 51.6%, the growth (UACC-257 melanoma) was 70.5% and the growth (M14 melanoma) was 34.7%. It also gave a growth (HCT-15 colon) of 28.7%.
`O=C(Nc1cccc(Cl)c1)Nc1nccs1` showed a growth (K-562 leukemia) of 85.8%, a growth (MALME-3M melanoma) of 93.5% and a growth (MDA-MB-231 breast) of 93.2%. For the same compound, the growth (RXF 393 renal) was 103%, the growth (SF-268 CNS) was 107% and the growth (SF-295 CNS) was 97.6%. The growth (SF-539 CNS) was 88.4%, the growth (UACC-257 melanoma) was -10.8% (active) and the growth (M14 melanoma) was 89.3%. For the same compound, the growth (HCT-15 colon) was 86.2%.
In the case of `Nc1ncn(C2OC(CO)C(O)C2O)c(=O)n1` (stereo not given), the growth (K-562 leukemia) is reported as -24% (active), the growth (MALME-3M melanoma) is reported as 15.1% and the growth (MDA-MB-231 breast) is reported as 0.46% (active). The growth (RXF 393 renal) was 10.6%, the growth (SF-268 CNS) was 23.9% and the growth (SF-295 CNS) was 15.4%. For the same compound, the growth (SF-539 CNS) was -24.4% (active), the growth (UACC-257 melanoma) was 14.8% and the growth (M14 melanoma) was 1.16% (active). For the same compound, the growth (HCT-15 colon) was -15.3% (active).
In the case of `O=C(O)CCCCSc1ncnc2nc[nH]c12`, the growth (K-562 leukemia) is reported as 102%, the growth (MALME-3M melanoma) is reported as 96.2% and the growth (MDA-MB-231 breast) is reported as 113%. For the same compound, the growth (RXF 393 renal) was 105%, the growth (SF-268 CNS) was 98.9% and the growth (SF-295 CNS) was 101%. For the same compound, the growth (SF-539 CNS) was 102%, the growth (UACC-257 melanoma) was 99.6% and the growth (M14 melanoma) was 103%. For the same compound, the growth (HCT-15 colon) was 102%.
`Nc1ccccc1NC(=O)CCCCC(=O)Nc1ccc2c(c1)/C(=C/c1ccc[nH]1)C(=O)N2` showed a growth (K-562 leukemia) of 99.6%, a growth (MALME-3M melanoma) of 32.9% and a growth (MDA-MB-231 breast) of 93%. The growth (RXF 393 renal) was 62.9%, the growth (SF-268 CNS) was 71.9% and the growth (SF-295 CNS) was 98.4%. It also gave a growth (SF-539 CNS) of 53.1%, a growth (UACC-257 melanoma) of 97.9% and a growth (M14 melanoma) of 69.9%. The growth (HCT-15 colon) was 92.2%.
